Reference: PubChem BioAssay AID1347142 (National Center for Advancing Translational Sciences (NCATS), 2019)
Results filed as inconclusive are left out. Entries that show only a call come without a potency. Activity calls are given as the source filed them. Calls come from the whole dose curve; as a rule, active = well fitted inhibition curve with a large enough effect; inconclusive = small, poorly fitted or top-dose-only effect; inactive = no such curve, though single readings can be large or run the other way.

Target: N-terminal Xaa-Pro-Lys N-methyltransferase 1 (Homo sapiens) (UniProt Q9BV86)
Sequence (Q9BV86 whole entry, looked up): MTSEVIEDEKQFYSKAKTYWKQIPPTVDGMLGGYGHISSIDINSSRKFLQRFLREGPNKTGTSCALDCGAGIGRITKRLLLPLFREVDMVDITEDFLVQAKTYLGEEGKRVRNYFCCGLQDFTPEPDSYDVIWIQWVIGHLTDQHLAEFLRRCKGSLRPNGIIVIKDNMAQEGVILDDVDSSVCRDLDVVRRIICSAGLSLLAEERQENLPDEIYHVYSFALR
Assay: qHTS Assay for Inhibitors of N-terminal methyltransferase 1 (NTMT1): ThioGlo3 Assay Confirmatory Screen, Round 1.
Source text: Assay Submitter (PI): Rong Huang Ph.D, Purdue University, West Lafayette, IN 47907 The N-terminal methytransferase 1 is the first methyltransferase that methylates protein alpha-N-amines and plays an important role in regulating cell mitosis, chromatin interactions and DNA repair. It is observed to be over-expressed in various cancer patient tissues like malignant melanoma and colorectal cancer tissues. Knockdown of NTMT1 in cancer cells causes cell mitotic defects and enhances sensitivity to DNA damaging chemotherapeutics. […] These critical cellular processes in which NTMT1 is implicated, coupled with emerging links to cellular dysfunction, strengthen the inference that NTMT1 is a compelling novel anticancer target. Progress have been made in understanding the molecular properties of NTMT1 and the biological consequences of protein alpha-N-terminal methylation, but there are no specific small molecule probes available for NTMT1 to fully characterize its MTase activity. To address this unmet need, a panel of assay is created and established to enable quantitative high-throughput screening (qHTS) for novel, potent, and selective small molecule NTMT1 inhibitors. Two orthogonal qHTS that use different reagents (ThioGlo vs. MTaseGlo) are developed for primary robotic screening against the NCATS chemical library of more than 400,000 small molecules. Identified inhibitors are reacquired, validated, and further characterized. […] Early Translation Branch (ETB) National Center for Advancing Translational Sciences (NCATS) National Institute of Health (NIH)
Materials: NTMT1 enzyme, substrate SPKRIA, control peptide RCC1-6 is provided by the Huang laboratory. ThioGlo3 Assay: In brief, 125nM NTMT1 enzyme was dispensed into a 1536-well assay plate with Aurora Discovery BioRAPTR Flying Reagent Dispenser (FRD, Beckton-Dickenson). Compounds (at various concentration) or 1uM RCC1-6 (SPKRIA) control were transferred to the assay plate using the Kalypsys 1536-pintool apparatus. After 1 min of room temperature incubation, 1uL of substrate (100uM SAM, 10uM SAHH, 15uM ThioGlo3) was added to the wells bringing the final assay volume to 4uL. Initial (background) fluorescence readout (EX: 340nm, EM: 450nm) was then detected using the PerkinElmer ViewLux microplate imager and a final fluorescence readout was taken after 30 min of room temperature incubation. The data was normalized to the background fluorescence.
Note: nearly all actives have a fitted effect of over 80% in size.
Potency is the fitted concentration of half-maximal effect.

Compound | Potency
Nc1ncnc2c1ncn2[C@@H]1O[C@@H]2CO[P@](=O)(S)O[C@H]2[C@H]1O | inactive
COc1cc2nc(N3CCCN(C)CC3)nc(N(C)C3CCN(C)CC3)c2cc1OC | 24.1 µM (active)
CCN(CC)c1ncnc2c1ncn2[C@@H]1O[C@H](COP(=O)(O)OP(=O)(O)C(Br)(Br)P(=O)(O)O)[C@@H](O)[C@H]1O | inactive
Nc1ncnc2c1ncn2[C@@H]1O[C@H](COP(=O)(O)CP(=O)(O)O)[C@@H](O)[C@H]1O | inactive
Nc1ncnc2c1ncn2[C@@H]1O[C@@H]2COP(O)(=S)O[C@H]2[C@H]1O (stereo partly drawn) | inactive
Nc1ncnc2c1nc(Sc1ccc(Cl)cc1)n2[C@@H]1O[C@@H]2COP(O)(=S)O[C@H]2[C@H]1O (stereo partly drawn) | inactive
Nc1ncnc2c1ncn2[C@@H]1O[C@H](COP(=O)(O)OP(=O)(O)OP(=O)(O)O)[C@H]2OC3(O[C@H]21)C([N+](=O)[O-])=CC(=[N+]([O-])[O-])C=C3[N+](=O)[O-] (stereo partly drawn) | inactive
CCNC(=O)[C@H]1O[C@@H](n2cnc3c(N)ncnc32)[C@H](O)C1O (stereo partly drawn) | inactive
